Bioassay records deposited in PubChem BioAssay by several laboratories.
ERa SRC1 inh = ER-alpha (human) coactivator binding inhibition. 86,000 tested, 1.7% active. P03372. TR-FRET ER-alpha LBD / SRC-1 peptide, estradiol-bound. inhibition, % at 25.6 µM; in the data active = inhibition above about 50%;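 note: 0% = receptor plus peptide control and 100% = peptide only without receptor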
Calb biofilm kill = kills Candida albicans biofilms | inhibition, % at 6 µM | AID 834 | C. albicans biofilm + clotrimazole, Alamar Blue | 85,000 tested, 0.14% active;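 active = inhibition above 20%; inactive = inhibition below 20%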;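 note: preformed 24 hr biofilms exposed to compound for 48 hr; 0% = biofilm without compound and 100% = blank killed by clotrimazole plus chlorhexidine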
F-actin modifier = alters cytoskeleton assembly in HUVEC cells. HUVEC TNFa F-actin phalloidin imaging, high content. inhibition, % at 2 µM. 91,000 tested, 0.18% active;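 active = inhibition above the batch mean plus 3 SD and confirmed as a hit by visual image inspection, cut at about 30% in these data, passing the limit was not always enough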
E-sel TNF inh = blocks E-selectin expression induced by TNF alpha; 120,000 tested, 0.71% active; HUVEC TNFa-induced E-selectin immunofluorescence, high content; inhibition, % at 2 µM;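 active = inhibition above the batch mean plus 3 SD, and confirmed as a hit on visual image review, cut at about 43% in these data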;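 note: 0% = TNF-stimulated DMSO wells and 100% = unstimulated control wells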
ERa SRC1 pot = enhances coactivator binding to human estrogen receptor alpha; P03372; TR-FRET ERalpha-LBD/SRC-Cy5 coactivator binding, 2 h; 100 = basal binding, no effect; coactivator binding (% of control), % at 25.6 µM; 86,000 tested, 1.3% active; AID 639; in the data active = activity above about 200%;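 note: binding measured in presence of low estradiol as agonist stimulus; 0% = peptide alone without receptor and 100% = receptor with peptide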
ERb SRC1 inh = ER-beta (human) coactivator binding inhibition; Q92731; TR-FRET ER-beta LBD / SRC1-Cy5 peptide binding; receptor agonist-loaded with 1 µM estradiol; inhibition, % at 25.6 µM; 86,000 tested, 1.3% active;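 active = compounds whose percent inhibition of the receptor-coactivator binding signal exceeds about 50% in the single-dose screen, limit read from the data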;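 note: 0% = receptor plus peptide wells without compound and 100% = peptide-only wells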
Target sequence (Q92731 whole entry, looked up, the tested form may be a part): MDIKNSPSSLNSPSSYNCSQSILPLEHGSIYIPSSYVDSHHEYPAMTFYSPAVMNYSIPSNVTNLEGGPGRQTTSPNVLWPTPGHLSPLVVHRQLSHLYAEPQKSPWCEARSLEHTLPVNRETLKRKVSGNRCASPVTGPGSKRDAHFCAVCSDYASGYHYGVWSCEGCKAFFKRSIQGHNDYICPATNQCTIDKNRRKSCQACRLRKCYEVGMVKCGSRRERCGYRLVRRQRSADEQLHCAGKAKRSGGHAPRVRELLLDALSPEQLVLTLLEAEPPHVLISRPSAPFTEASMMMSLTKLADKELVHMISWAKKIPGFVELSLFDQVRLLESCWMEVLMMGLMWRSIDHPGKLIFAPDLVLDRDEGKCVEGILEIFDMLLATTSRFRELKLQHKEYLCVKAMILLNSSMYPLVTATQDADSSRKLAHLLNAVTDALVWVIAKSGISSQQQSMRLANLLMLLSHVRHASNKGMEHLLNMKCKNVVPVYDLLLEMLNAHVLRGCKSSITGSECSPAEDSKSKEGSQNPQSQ
An asterisk follows results filed as active; nt = no result shown; + = active, no number; [ ] = remark or other dose. Most compounds without a hit are left out; they make up all but 2.9% or so of the library.

SMILES	ERa SRC1 inh	Calb biofilm kill	F-actin modifier	E-sel TNF inh	ERa SRC1 pot	ERb SRC1 inh
COc1ccc(C2/C(=C(/O)c3ccccc3)C(=O)C(=O)N2CC(C)O)c(OC)c1 (stereo not given)	-2.5	6.2	-8.9	nt	111.8	1.8
Cc1cnn(-c2ccc3nnc(-c4ccc(Br)cc4)n3n2)c1	35.7	7.2	nt	-26.1	283.9*[fluorescence artefact?]	36.0
O=C1NN(c2ccc(Cl)c(Cl)c2)C(=O)/C1=C/c1cccc(OC(=O)c2cccs2)c1	51.1*	-3.0	-10.7	37.8	66.1	27.8
CN(C(=O)CN1CCC(NC(=O)C2CCCCC2)CC1)C1CCCCC1	1.8	0.2	-5.1	nt	211.1*[fluorescence artefact?]	3.1
C=CCn1c(-c2ccc(S(=O)(=O)N3CCOCC3)cc2)csc1=Nc1ccccc1	-7.0	3.1	7.7	-20.0	214.8*	-25.4
COc1cccc(-c2nc(CS(=O)(=O)c3ccccc3)no2)c1	nt	nt	6.2	-15.1	nt	nt
Cc1cc2cc(C(c3nnnn3Cc3ccco3)N3CCCCC3)c(=O)[nH]c2cc1C (stereo not given)	3.4	0.1	-3.3	nt	175.8	11.4
CCn1c(SCC(=O)N2CCOCC2)nc2c(c1=O)SC(C)C2 (stereo not given)	0.6	1.2	-22.6	6.0	106.9	-7.4
Cc1ccn2c(Nc3ccccc3C)c(-c3ccncc3)nc2c1	nt	nt	nt	7.5	nt	nt
O=C(CSc1nnc(-c2ccc(Cl)cc2)o1)N1CCN(c2ccccc2)CC1	73.2*[fluorescence artefact?]	2.6	nt	nt	50.4	54.0*
Cc1nc2ccccc2n1C(=O)N(C)C	nt	nt	nt	-26.4	nt	nt
Cn1c(=O)c2c(nc(SCC(=O)c3ccccc3F)n2C)n(C)c1=O	nt	nt	nt	-10.3	nt	nt
CC(=O)N1CCC(N(CCN2CCOCC2)C(=S)Nc2cc(C)ccc2C)CC1	nt	nt	nt	34.8	nt	nt
CN1C/C(=N\S(=O)(=O)c2ccccc2)N(C)C1=O	nt	nt	nt	-22.2	nt	nt
Cc1c(Br)cc(C(=O)NCc2ccco2)c(C)c1C	50.6*	5.1	nt	1.8	98.9	23.5
[O-][n+]1onc2c3cc(-c4ccccc4)nnc3ccc21	8.5	2.5	26.2	10.0	97.1	-7.0
N=C(N)SCc1nc2ccccc2c(=O)n1-c1ccccc1	nt	nt	nt	61.0*	nt	nt
c1ccc(-n2ncc3c(NCC4CCCO4)ncnc32)cc1 (stereo not given)	-5.3	7.3	nt	-28.5	116.7	-2.8
O=C(Nc1ccccc1)c1sc2cc(C(F)(F)F)cnc2c1-c1cccs1	18.5	0.6	8.7	21.7	209.8*[fluorescence artefact?]	17.4
O=C(NC1CCCCC1)C(c1ccccc1)N1CCc2ccccc21 (stereo not given)	99.0*[fluorescence artefact?]	8.6	-10.6	nt	95.3	-1.5
Cc1ccc(NC(=O)CSc2nnc(-c3ccncc3)n2C)cc1S(=O)(=O)N1CCOCC1	nt	nt	nt	-4.5	nt	nt
CCOC(=O)c1ccc2c(c1)nc(SC/C(O)=C(\C#N)c1nc3ccccc3[nH]1)n2CC	-2.9	-0.6	nt	-50.7	113.9	21.2
CC(=O)Nc1ccc(-c2nnc(SCC(=O)Nc3ccc4c(c3)oc3ccccc34)n2C)cc1	43.1	7.1	-29.0	-18.1	103.2	24.7
COc1cc2c(cc1OC)C(c1ccc(-c3ccc(Cl)cc3Cl)o1)=NCC2	nt	nt	11.5	-33.6	nt	nt
Cc1ccc(S(=O)(=O)c2c(N)n(/N=C/c3ccco3)c3nc4ccccc4nc23)cc1	-0.2	2.5	26.1	nt	111.7	23.8
SMILES	ERa SRC1 inh	Calb biofilm kill	F-actin modifier	E-sel TNF inh	ERa SRC1 pot	ERb SRC1 inh
Cn1c(=O)c2cn(Cc3ccc(Cl)cc3)cc2n(C)c1=O	-25.7	4.6	-3.1	-23.1	94.7	-4.3
Cc1ccccc1-c1ccc(Nc2ccc(N3CCOCC3)cc2)nn1	98.7*[fluorescence artefact?]	0.1	36.7	nt	7.0	80.1*[fluorescence artefact?]
Cc1nc2cc(-c3ccccc3)nn2c(C)c1CCC(=O)NCc1ccco1	79.8*[fluorescence artefact?]	4.6	15.6	14.9	97.6	10.3
CN(Cc1ccccc1)C(=O)c1ccccc1NC(=O)c1ccccc1	nt	nt	51.3*	-44.0	nt	nt
Cc1nc(SCC(=O)NCc2ccco2)c2c3c(sc2n1)CCCC3	15.5	2.4	34.4	nt	115.1	15.7
COc1ccc(-n2nc([N+](=O)[O-])c(=NCCc3ccc(Cl)cc3)n2O)cc1	nt	nt	14.6	55.5*	nt	nt
CC(C)c1nnc(NC(=O)Cc2cccs2)s1	12.7	10.1	nt	17.1	88.9	24.0
O=Cc1s/c(=N\S(=O)(=O)c2ccccc2)n(CCCCl)c1Cl	nt	nt	nt	72.3*	nt	nt
CCOC(=O)c1cn2c3c(c(F)c(F)c(F)c3c1=O)SC(N1CCCC1)=N2	14.3	5.5	nt	nt	268.4*[fluorescence artefact?]	-15.1
COc1ccc2cc(C(=O)NCc3ccco3)c(=O)oc2c1	-4.7	6.8	13.4	3.6	107.6	-5.2
O=S(=O)(NCc1csc(-c2cccnc2)n1)c1ccc(Cl)s1	65.0*	12.3	-15.3	nt	40.5	53.5*
CCOc1ccc(-n2c(SCC(=O)Nc3nccs3)nc3c(c2=O)SCC3)cc1	76.5*[fluorescence artefact?]	2.1	nt	-35.2	78.3	47.8
COCCn1c(-c2ccc(-c3ccccc3Cl)o2)nc2c1c(=O)[nH]c(=O)n2CC(C)C	7.7	5.4	16.3	nt	208.4*	9.2
COCCNC(=O)CN(CC1CCCO1)C(=O)CCC(=O)Nc1ccccn1 (stereo not given)	-3.6	0.7	-24.2	-2.1	128.8	-5.2
COCC(O)CSc1nc(C)[nH]c1[N+](=O)[O-] (stereo not given)	-11.2	3.0	-32.0	36.8	93.5	-6.8
O=C(Nc1ccc(O)cc1)c1ccc2c(c1)C(=O)N(Cc1ccco1)C2=O	nt	nt	nt	-12.3	nt	nt
O=c1[nH]c2cc3c(cc2cc1C(c1nnnn1Cc1ccccc1)N1CCCCCC1)OCCO3 (stereo not given)	31.0	5.4	nt	-9.8	246.1*[fluorescence artefact?]	44.0
O=C1c2ccccc2C(=O)N1CCCOc1ccccc1	19.3	-2.2	-13.9	-1.9	103.0	17.1
COc1ccc(/C(O)=C2/C(=O)C(=O)N(CCCN(C)C)C2c2cccc(Cl)c2)cc1OC (stereo not given)	-8.0	11.3	nt	3.5	113.4	0.8
C#CC(=O)N(c1cccc(OC)c1)C(C(=O)NC1CCCC1)c1cccs1 (stereo not given)	nt	nt	-25.7	99.2*	nt	nt
CCOC(=O)C1=C(C)NC(=NC)SC1c1ccccc1 (stereo not given)	nt	nt	nt	6.8	nt	nt
CCOC(=O)C1Cc2c([nH]c3ccccc23)CN1 (stereo not given)	-6.4	0.1	9.9	2.9	136.5	3.8
O=C(Nc1ccc2nsnc2c1)c1ccc2c(c1)OCO2	20.1	5.0	11.6	99.9*	115.5	5.7
O=C(Nc1ccccc1)n1ccc(-c2ccc(-n3ccnc3)cc2)n1	nt	nt	nt	38.3	nt	nt
Cc1ccc(-c2nnc(SCC(=O)N/N=C/c3ccc(C)s3)n2-c2ccccc2)cc1	nt	nt	nt	16.4	nt	nt
O=C(NCc1nc(-c2ccccc2)no1)c1ccc2c(c1)OCO2	-3.6	7.6	6.3	99.9*	95.9	-5.4
COc1ccc(C(C(=O)NC2CCCC2)N(C(=O)c2ccco2)c2ccc3c(c2)OCO3)cc1OC (stereo not given)	-27.3	2.2	26.5	1.7	85.2	57.0*
O=C(CC(=O)c1cccc([N+](=O)[O-])c1)Nc1ccccc1Cl	nt	nt	nt	-6.5	nt	nt
CCOC(=O)c1ccc(CC2S/C(=C(\C#N)C(C)=O)NC2=O)cc1 (stereo not given)	-3.9	7.0	-5.7	4.1	95.3	6.6
